Experimental data as given in PubChem BioAssay (NCATS).
Where “and” joins values, the source holds several entries; their conditions need not be identical. Equal entries are not always repeated. Inconclusive results are not listed. Calls of active or inactive are those of the source. Calls come from the whole dose curve; as a rule, active = well fitted curve in the direction sought with a large enough effect; inconclusive = small, poorly fitted or top-dose-only effect, or another doubt; inactive = no such curve, though single readings can be large or run the other way.

Assay: qHTS Assay for Identifying Gametocytocidal Compounds (AID 743244);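 for max response: actives lower the fluorescent signal which means gametocytes are killed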
Conditions: P. falciparum 3D7 stage III-V gametocytes, alamarBlue, 72 h; max response: hits give low values
Source text: Malaria cases and deaths have dropped 50% in 29 countries since 2000 due to the combined effects of long-lasting insecticidal bednets, indoor residual spraying, and artemisinin-based combination therapies (ACTs). This success has raised hopes for malaria eradication and consequently stimulated interest in developing new reagents that block gametocyte transmission such as novel and safe gametocytocidal drugs. However, previous drug development efforts have focused primarily on the asexual parasites that cause symptoms, but not malaria transmission. Consequently, patients can remain infectious for weeks after the clearance of asexual parasites and clinical symptoms. To be transmitted from person to person via a mosquito, the parasites must switch from asexual to sexual development and produce male and female gametocytes. Malaria gametocytes consist of five stages (I, II, III, IV and V). The late stage gametocytes (III, IV and V) are difficult to be cultured in vitro and the long lifespan of mature gametocytes allows them being transmitted from host to mosquitoes unless they are completely eliminated by gametocytocidal agents. To identify gametocytocidal compounds which are capable of killing late stage P. falciparum gametocytes, a high throughput gametocyte viability assay was employed. This assay uses oxidoreduction indicator, alamarBlue, as a general measure of metabolic activity of gametocytes. Within live cells, the nonfluorescent resazurin is reduced to resorufin, a bright red fluorescence dye. Fluorescence decreases upon treatment of gametocytocidal compounds. P. falciparum gametocyte (3D7 strain) was used in this study.
The 1536-well gametocycidal viability assay was based on the previous method of Tanaka et al. Stage III-V gametocytes were tested against three compound libraries, including 4265 compounds from NCGC pharmaceutical collection, 400 from Malaria Box library, and 550 from an internal collection of kinase inhibitors. Briefly, 2.5 ul/well incomplete medium was dispensed into each well of 1,536-well plates using the Multidrop Combi followed by 23 nl compound transferring using the NX-TR Pintool (WAKO Scientific Solutions, San Diego, CA). Then, 2.5 ul/well of gametocytes was dispensed with a seeding density of 20,000 cells/well using the Multidrop Combi. The assay plates were incubated for 72 h at 37C with 5% CO2. After addition of 5 ul/well of 2X AlamarBlue dye (Life Technologies, cat. no. DAL1100), the plates were incubated for 24 h at 37C with 5% CO2 and then were read in a fluorescence detection mode (Ex = 525 nm, Em = 598 nm) on a ViewLux plate reader (PerkinElmer).
% is set by controls: 0 for no effect and ±100 for the full control effect; potency is the fitted concentration of half-maximal effect.

For `O=C1C(I)=CC(=C(c2cc(I)c(O)c(I)c2)c2ccccc2C(=O)O)C=C1I`, which max response is on record?
Its max response is 4.96% (inactive) and 16.9% (inactive).

For `O=C(O)COc1nc(Cl)c(Cl)cc1Cl`, which max response is on record?
Its max response is 14.5% (inactive).

Which max response does the source give for `S=C(NC1CCCCC1)N1CCC(c2cnc[nH]2)CC1` here?
Its max response is 16.5% (inactive).

Which Potency does the source give for `O=C(O)c1ccc(O)c2ncc(N3CCOCC3)cc12` here?
Its Potency is 9.35 µM (active).

For `COc1cc(C(O)CN)ccc1O` (stereo not given), which max response is on record?
Its max response is 2.34% (inactive).

Which max response does the source give for `CC(C)[C@]12O[C@H]1[C@@H]1O[C@]13[C@]1(O[C@H]1C[C@H]1C4=C(CC[C@@]13C)C(=O)OC4)[C@@H]2O` here?
Its max response is -3.04% (inactive).

Which max response does the source give for `Cc1c(C(=O)Nc2cccc(C(F)(F)F)c2)cc(-c2ccccc2)n1CCCN1CCOCC1` here?
The max response was 12.4% (inactive).

For `O=C(O)c1cc(Oc2ccc(C(F)(F)F)cc2Cl)ccc1[N+](=O)[O-]`, which max response is on record?
The max response was -10.7% (inactive).

Which max response does the source give for `NC1CC1c1ccccc1` (stereo not given) here?
The max response was 14.3% (inactive).

With `CO[C@H]1C=CC=C(C)C(=O)NC2=CC(=O)C(NCCN(C)C)=C(C[C@@H](C)C[C@H](OC)[C@@H](O)[C@@H](C)C=C(C)[C@@H]1OC(N)=O)C2=O` as the compound, how does the Potency read?
Its Potency is 0.0469 µM (active).

For `O=C(Cc1ccc(Cl)c(Cl)c1)N1CCCCC1CN1CCCC1` (stereo not given), which max response is on record?
Its max response is 17.1% (inactive).

With `C#CCOC(=O)C1=CCCN(C)C1` as the compound, how does the max response read?
Its max response is 10.6% (inactive).

With `O=[N+]([O-])/N=C1\NCCN1Cc1ccc(Cl)nc1` as the compound, how does the max response read?
The max response was 3.56% (inactive) and 4.82% (inactive).

With `CCCCCCCCCC(CC)c1ccc(S(=O)(=O)O)cc1` (stereo not given) as the compound, how does the max response read?
Its max response is -5.24% (inactive) and 45.2% (inactive).

With `CCO/N=C(\CC)C1=C(O)CC(c2c(C)cc(C)cc2C)CC1=O` (stereo not given) as the compound, how does the max response read?
Its max response is 13.9% (inactive).

With `c1ccc(C2(c3ccccc3)CC2C2=NCCN2)cc1` (stereo not given) as the compound, how does the max response read?
Its max response is -4.94% (inactive) and 21.7% (inactive).

With `CCCN(CCC)[C@@H]1CCc2ccc(O)cc2C1` as the compound, how does the max response read?
The max response was 10.7% (inactive).

For `CC1(C)CC/C(=C/c2ccc(Cl)cc2)C1(O)Cn1cncn1` (stereo not given), which max response is on record?
Its max response is -5.52% (inactive).

With `O=C(O)CC[N+](=O)[O-]` as the compound, how does the max response read?
Its max response is 13% (inactive).

For `CC(C)(C)C(O)C(Oc1ccc(Cl)cc1)n1cncn1` (stereo not given), which max response is on record?
Its max response is 12.8% (inactive).

With `COc1ccc2c(c1)CC[C@H]1[C@@H]2CC[C@]2(C)[C@@H](NCCCCCCN3C(=O)C=CC3=O)CC[C@H]12` as the compound, how does the Potency read?
The Potency was 9.35 µM (active).

With `CC1CC(C)C(=O)C(C(O)CC2CC(=O)NC(=O)C2)C1` (stereo not given) as the compound, how does the Potency read?
The Potency was 1.52 µM (active).

With `NC1CCc2cc(O)c(O)cc2C1` (stereo not given) as the compound, how does the max response read?
Its max response is 20.3% (inactive).

Which max response does the source give for `O=C(Oc1ccc([N+](=O)[O-])cc1)N1CCC(C(O)(c2ccc3c(c2)OCO3)c2ccc3c(c2)OCO3)CC1` here?
The max response was -4.93% (inactive).

With `CC(=O)[O][Hg][c]1ccccc1` as the compound, how does the Potency read?
Its Potency is 1.12 µM (active).

Which max response does the source give for `CC[C@@H](C(N)=O)N1CCCC1=O` here?
Its max response is 27.6% (inactive).

Which max response does the source give for `CN[C@@H](C)[C@H](O)c1ccccc1` here?
Its max response is -11.3% (inactive).

For `CCCCOC(=O)c1ccccc1C(=O)OCc1ccccc1`, which max response is on record?
The max response was 13.2% (inactive).

With `NC(=O)CN1CC(O)CC1=O` (stereo not given) as the compound, how does the max response read?
Its max response is -2.78% (inactive) and 8.87% (inactive).

Which max response does the source give for `C[C@@H](N)Cc1cnc[nH]1` here?
Its max response is 1.66% (inactive).

Which max response does the source give for `O=C(O)[C@@H]1CCN1` here?
Its max response is 23.1% (inactive).

Which Potency does the source give for `COc1ccc2c(c[n+](C)c3c4cc5c(cc4ccc23)OCO5)c1OC` here?
Its Potency is 18.7 µM (active).

Which max response does the source give for `Cc1nc(-c2ccc(-c3ccc(C(=O)N4CCc5cc6c(cc54)C4(CCN(C)CC4)CO6)cc3)c(C)c2)no1` here?
Its max response is -4.85% (inactive).

With `Cn1cnc(CCN)c1` as the compound, how does the max response read?
Its max response is 33.2% (inactive).

For `CCCCc1ccc(C(=O)O)nc1`, which max response is on record?
The max response was 4.22% (inactive) and 15% (inactive).

For `CC(C)Oc1cccc(NC(=O)c2ccccc2C(F)(F)F)c1`, which max response is on record?
The max response was 15.7% (inactive).

With `O=C(O)CCCOc1ccc(Cl)cc1Cl` as the compound, how does the max response read?
The max response was 19% (inactive).

For `O=C(O)C(Cl)Cl`, which max response is on record?
The max response was -4.42% (inactive) and 4.64% (inactive).

Which max response does the source give for `Cc1ccccc1-n1c(Cn2cnc3c(N)ncnc32)nc2cccc(C)c2c1=O` here?
Its max response is 15.4% (inactive).

Which max response does the source give for `CC[N+]1(CCOC(=O)C(O)(c2ccccc2)c2ccccc2)CCCCC1` here?
Its max response is 2.2% (inactive).
